# Results taken from article PMC5540273 (PLoS ONE, 2017).
# How the values were obtained:
# Conditions in all cases: concentration: 1 μM, replicates: in singlicate; n = 1
# [1] = tested on: EPHB3
# [2] = tested on: EPHB4
# [3] = tested on: EPHB6
# [4] = tested on: ERBB2
# [5] = tested on: ERBB3
# [6] = tested on: ERBB4
# [7] = tested on: T1, ERK1
# T1 construct: gene MAPK3
# [8] = tested on: T2, ERK2
# T2 construct: gene MAPK1
# [9] = tested on: T3, ERK3
# T3 construct: gene MAPK6
# [10] = tested on: T4, ERK4
# T4 construct: gene MAPK4
# [11] = tested on: T5, ERK5
# T5 construct: gene MAPK7
# [12] = tested on: T6, ERK8
# T6 construct: gene MAPK15
# [13] = tested on: ERN1
# [14] = tested on: T7, FAK
# T7 construct: gene PTK2
# [15] = tested on: FER
# [16] = tested on: FES
# [17] = tested on: FGFR1
# [18] = tested on: FGFR2
# [19] = tested on: FGFR3
# [20] = tested on: FGFR4
# 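Further: KINOMEscan kinase panel screen.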
Compound,%Inh [1] [%],%Inh [2] [%],%Inh [3] [%],%Inh [4] [%],%Inh [5] [%],%Inh [6] [%],%Inh [7] [%],%Inh [8] [%],%Inh [9] [%],%Inh [10] [%],%Inh [11] [%],%Inh [12] [%],%Inh [13] [%],%Inh [14] [%],%Inh [15] [%],%Inh [16] [%],%Inh [17] [%],%Inh [18] [%],%Inh [19] [%],%Inh [20] [%]
Cc1ccc(-c2ccc3c(ccc4sc5c(c43)NC[C@@H](C)N=C5N(C)C)n2)cn1,0,0,15,8,0,3,0,0,1,14,2,8,0,0,1,0,0,0,0,0
FC(F)(F)c1ccc(-c2ncn(CCCN3CCOCC3)c2-c2ccncc2)cc1 [SB-217780],0,9,18,16,0,47,0,0,7,0,0,1,26,1,9,4,90,0,6,1
Nc1ncnc2c1ncn2-c1cccc(F)c1 [SKF-97560],0,0,25,1,20,0,9,0,13,2,3,0,27,1,14,0,0,12,1,90.7
Cc1cc(Nc2nc(-c3cccc(C)n3)nc3ccccc23)ccn1 [GW872411],0,0,0,0,0,0,0,0,0,0,3,13,0,0,0,0,12,0,0,0
COc1ccc(-c2cc3c(C)nc(N)nc3n([C@H]3CC[C@H](OCCO)CC3)c2=O)cn1,16,5,4,13,0,0,0,14,0,16,12,0,0,0,13,1,7,0,0,0
Cc1ccc(Oc2ccc(Nc3ncnc4cc[nH]c34)cc2C)cn1,26,28,53,100,24,29,0,26,0,7,5,0,21,8,15,23,10,0,4,11
O=C1NC(=O)C(c2ccccc2)=C1Nc1cccc(O)c1 [SB-390534],0,0,0,0,0,3,0,0,0,0,0,0,0,0,0,0,11,0,10,1
Cc1nn2c(=O)cc(N3CCOCC3)nc2n1Cc1cccc(Cl)c1Cl [GSK2342769],16,16,0,0,0,0,0,0,0,5,0,18,0,0,14,6,1,30,15,5
COc1cc2ncn(-c3cc(OCc4ccc(S(C)(=O)=O)cc4)c(C(N)=O)s3)c2cc1OC [GW869979],0,0,38,0,11,0,10,2,6,0,0,12,6,2,0,0,0,5,4,0
Nc1ncnc2c1ncn2-c1cccc2ccccc12 [SKF-97184],0,0,0,10,26,41,0,0,0,0,0,9,0,0,0,0,12,0,0,0
COc1cc(OC)cc(-c2cc3cnc(N)nc3nc2NC(=O)NC(C)(C)C)c1,0,0,24,4,0,4,0,0,0,4,2,29,0,0,0,0,97.8,96.7,96.3,54
Cc1nc(N(C)[C@H]2CN(C(=O)CC#N)CC[C@H]2C)c2cc[nH]c2n1,6,9,19,7,0,0,8,13,5,19,7,1,12,0,0,9,1,6,0,0
COC(=O)c1c(-c2ccccc2)c2cc(Br)ccc2c(=O)n1Cc1ccc(NC(=O)CCC(=O)O)cc1,19,13,14,57,0,0,0,29,3,3,13,0,20,0,0,9,0,0,0,0
COc1ccc(-c2coc3ccc(-c4nnc(SCc5cccc(C#N)c5)o4)cc23)cc1,6,0,0,14,0,0,0,26,0,0,0,14,11,0,10,7,11,13,17,17
COc1ccc(-n2cnc3c(N)ncnc32)cc1 [SKF-97236],0,0,1,7,0,1,14,9,0,0,0,40,0,13,13,0,27,0,0,18
O=C(Nc1n[nH]c2nc(-c3ccccc3)c(Br)cc12)C1CC1 [SB-708998],5,13,23,11,3,0,5,0,2,0,100,15,0,0,7,0,14,0,13,5
Nc1n[nH]c2nnc(-c3ccccc3)c(-c3ccccc3)c12 [GW554060],43,8,17,27,16,32,0,0,3,0,0,50,7,0,21,0,4,25,32,1
O=C(NCCNc1ccnc(Nc2ccc(F)cc2)n1)Nc1ccc2c(c1)OCO2 [GSK1379882],0,0,38,9,10,7,0,0,9,22,2,0,30,0,0,0,0,0,2,0
CCC(=O)c1c(-c2ccccc2)c2cc(Cl)ccc2c(=O)n1Cc1cc(S(C)(=O)=O)n(CCC(C)(C)O)n1,9,0,21,0,7,20,12,32,14,14,15,0,18,10,10,5,0,22,29,8
CN1C(=O)C(Nc2cc(Cl)c(O)c(Cl)c2)=C(c2ccc(Cl)cc2)C1=O [SB-404321],0,0,0,24,0,0,0,9,0,0,0,0,0,0,0,0,0,0,9,0
COc1cc2ncn(-c3cc(OCc4ccncc4Br)c(C(N)=O)s3)c2cc1OC [GW854278],0,18,3,11,37,0,0,0,0,4,0,0,24,0,2,0,43,16,29,7
